115 sequences from the supplement of paper PMC3724861 can be followed below.

This is one part of a sample in which hits are shown more often than they occur. No count for the full screen is at hand. A number with no mark means an inactive call.

The test system of this assay is T1, Caupolican (Caup) homeodomain DNA-binding domain.
T1 sequence: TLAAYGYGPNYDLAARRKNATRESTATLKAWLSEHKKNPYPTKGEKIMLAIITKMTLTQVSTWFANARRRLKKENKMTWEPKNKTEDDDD
Put plainly: PBM E-score (8-mer, recovered from the published 9-mer minima) (E-score (dimensionless, -0.5 to 0.5)); Drosophila protein; higher = stronger relative binding preference, active = 0.31 or more. The procedure, abridged:
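Caup's homeodomain DNA-binding domain (residues 214-303) was produced by in vitro transcription and translation and applied at 100 nM to custom-designed protein binding microarrays. Each value is an enrichment score giving relative binding preference for a short DNA word; higher means stronger. Published 9-mer scores were the minimum of their two constituent 8-mer scores, and the 8-mer values were recovered from those minima. A cutoff of 0.31 marks candidate binding sequences.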
On to CCCTTACA, for which the “PBM E-score” value is 0.152.

On to AAACACTT, for which the “PBM E-score” value is 0.153.

Take CGTGTAAA: the “PBM E-score” value was 0.377 (active).

Regarding CATGTAAA, the “PBM E-score” value was 0.421 (active).

Consider CCGTACAC, for which the “PBM E-score” value is 0.199.

Turning to TAATGTAA, the “PBM E-score” value was 0.315 (active).

On to GCTACATA, for which the “PBM E-score” value was 0.248.

For ACAATGTA, the “PBM E-score” value is 0.285.

For the sequence AAGAGAGA, the “PBM E-score” value is -0.0648.

Take AGATGTTC: the “PBM E-score” value was 0.286.

As for AGGTACTC, the “PBM E-score” value was 0.085.

Take ATTATGTC: the “PBM E-score” value is 0.227.

For the sequence ACGAGTGC, the “PBM E-score” value is 0.0719.

ACATGACG: the “PBM E-score” value is 0.297.

With ATATGTTA, the “PBM E-score” value is 0.338 (active).

In the case of ATATGACA, the “PBM E-score” value is 0.336 (active).

ACACGAGG: the “PBM E-score” value was 0.111.

CATGTACA: the “PBM E-score” value is 0.469 (active).

For CAGTTCAA, the “PBM E-score” value is -0.0476.

For GTGTGTAA, the “PBM E-score” value is 0.275.

As for GTATGATA, the “PBM E-score” value was 0.242.

Turning to CTACACGA, the “PBM E-score” value is 0.295.

In the case of ACGACATA, the “PBM E-score” value is 0.299.

With CTTACAAA, the “PBM E-score” value was 0.181.

Consider GATACAGA, for which the “PBM E-score” value is 0.164.

For the sequence CCAGGTCG, the “PBM E-score” value was -0.0728.

As to CTGTACGC, the “PBM E-score” value was 0.037.

Turning to CGGGACAA, the “PBM E-score” value was 0.0647.

As for CGAACCCC, the “PBM E-score” value is -0.249.

Take AGCGAGGG: the “PBM E-score” value was -0.182.

In the case of GACATACA, the “PBM E-score” value was 0.389 (active).

As for CACTCCCC, the “PBM E-score” value was -0.125.

Take CCGCGTCC: the “PBM E-score” value is -0.087.

Turning to GATGTACA, the “PBM E-score” value is 0.404 (active).

On to AGTTGGAG, for which the “PBM E-score” value is -0.129.

As for CATCTGCG, the “PBM E-score” value is -0.00421.

With ATTCGGAA, the “PBM E-score” value was 0.0171.

As to AATGTAGG, the “PBM E-score” value was 0.116.

Turning to CGTAATGA, the “PBM E-score” value is 0.094.

Turning to CATGTTCA, the “PBM E-score” value was 0.396 (active).

Regarding CGAACGTC, the “PBM E-score” value is -0.121.

For CGTAAATC, the “PBM E-score” value was -0.00723.

With CGGTCTGA, the “PBM E-score” value was -0.0584.

AAGTACAC: the “PBM E-score” value was 0.288.

As for AACGCAGA, the “PBM E-score” value is -0.0244.

For GTCATGCA, the “PBM E-score” value is 0.111.

Consider CTCATGCA, for which the “PBM E-score” value was 0.042.

Consider TCAGTTAA, for which the “PBM E-score” value was 0.0667.

Consider CAATGTCG, for which the “PBM E-score” value was 0.227.

Take CCTGTTAG: the “PBM E-score” value was 0.114.

On to AACAAATA, for which the “PBM E-score” value was 0.287.

Take ATGTACAA: the “PBM E-score” value was 0.453 (active).

Consider GGATGTGA, for which the “PBM E-score” value is 0.081.

With GAGCTGTA, the “PBM E-score” value was 0.079.

For CTCGACTC, the “PBM E-score” value is -0.0783.

As for AATGTCAA, the “PBM E-score” value is 0.235.

As for ACGACAAT, the “PBM E-score” value was 0.186.

As for CAGCCCGA, the “PBM E-score” value was -0.199.

For CGGGCTTC, the “PBM E-score” value was -0.289.

For GCCCCGGC, the “PBM E-score” value is -0.316.

As for AGGTAACA, the “PBM E-score” value is 0.327 (active).

Regarding TGACAGCA, the “PBM E-score” value was 0.185.

For ATAACATC, the “PBM E-score” value was 0.318 (active).

Take CTACATCA: the “PBM E-score” value was 0.253.

GTGAAGGA: the “PBM E-score” value was -0.0495.

GAACATCA: the “PBM E-score” value was 0.259.

As for ACCCGATC, the “PBM E-score” value is -0.0489.

Turning to CTCGTACC, the “PBM E-score” value was 0.0909.

Take CAACATGA: the “PBM E-score” value is 0.344 (active).

On to GAACAACA, for which the “PBM E-score” value was 0.292.

AGTCATTG: the “PBM E-score” value was 0.121.

For the sequence CATGTCAG, the “PBM E-score” value is 0.413 (active).

As to GAGCCTCA, the “PBM E-score” value was -0.214.

Take ATCTACAT: the “PBM E-score” value is 0.29.

ATCCCCAC: the “PBM E-score” value was -0.0707.

With AGCACTGA, the “PBM E-score” value was -0.0101.

ATGTTAGA: the “PBM E-score” value is 0.329 (active).

As for ATCTTGTC, the “PBM E-score” value is 0.308.

Take CTATTTAA: the “PBM E-score” value is -0.0109.

As for ACAAAGGA, the “PBM E-score” value is 0.131.

For the sequence AATATTGC, the “PBM E-score” value was 0.153.

Consider GGTATACA, for which the “PBM E-score” value was 0.183.

Regarding ATATGTAA, the “PBM E-score” value was 0.34 (active).

Regarding ACATGCCA, the “PBM E-score” value is 0.336 (active).

As to GTTGAGTA, the “PBM E-score” value was 0.128.

With CTGTTGTA, the “PBM E-score” value is 0.273.

Take GCCCGTAC: the “PBM E-score” value was -0.0447.

For the sequence GGTGAACA, the “PBM E-score” value was 0.183.

For the sequence AGTACACG, the “PBM E-score” value is 0.376 (active).

Turning to GATGTGCC, the “PBM E-score” value was -0.0456.

As for CACACGAA, the “PBM E-score” value was 0.0926.

For the sequence ATCGTACG, the “PBM E-score” value is 0.133.

For CAGTACAC, the “PBM E-score” value is 0.288.

For ATGTGTAC, the “PBM E-score” value is 0.348 (active).

In the case of CCATGTAC, the “PBM E-score” value was 0.411 (active).

For the sequence AGACAACA, the “PBM E-score” value is 0.349 (active).

ACCTGTAG: the “PBM E-score” value was 0.0685.

Regarding ACATGCTG, the “PBM E-score” value was 0.332 (active).

As for AGTCGAAA, the “PBM E-score” value is 0.0145.

On to ATGTAACA, for which the “PBM E-score” value was 0.429 (active).

ATCAACAT: the “PBM E-score” value is 0.371 (active).

Consider ATCCAATC, for which the “PBM E-score” value was 0.102.

For the sequence CCGGTAAC, the “PBM E-score” value was -0.0103.

For the sequence GTTCAACA, the “PBM E-score” value was 0.198.

On to ATTTGTAA, for which the “PBM E-score” value was 0.277.

In the case of GGAATGAA, the “PBM E-score” value was 0.00414.

For CAACATCC, the “PBM E-score” value is 0.238.

Turning to ATATGACC, the “PBM E-score” value is 0.021.

On to TACAACAA, for which the “PBM E-score” value is 0.387 (active).

AGTATCTG: the “PBM E-score” value is 0.00127.

As for GGGGTACA, the “PBM E-score” value is 0.0877.

On to AGCACGTG, for which the “PBM E-score” value is 0.082.

Regarding GCCACCAA, the “PBM E-score” value is -0.183.

In the case of ATTACATA, the “PBM E-score” value is ≥ 0.385 (active).

As to ACTTGTCG, the “PBM E-score” value is 0.266.
